In the library only some 6.6% were active in any assay of this set; here they are far more common.
GDH-TPI counter: GDH-TPI coupling enzyme inhibitors, primary screen, artefact control for M. tuberculosis FBA inhibitor project, biochemical, absorbance, full deck; AID 588335, 2011; 1.2% of 360,000 active; GDH-TPI coupled enzyme counterscreen, NADH absorbance; inhibition, % at 4.8 µM; in the data active means inhibition above about 30%;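 further: 0% = DMSO wells and 100% = wells lacking the enzyme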
Mtb FBA inh: Mtb FBA enzyme inhibitors, primary screen, biochemical, fluorescence, strain H37Rv. Fructose-bisphosphate aldolase (Mycobacterium tuberculosis (strain ATCC 25618 / H37Rv)), …. purified M. tuberculosis FBA, fluorescence read-out. inhibition, % at 1 µM. 2.3% of 360,000 active. AID 588726, 2011; in the data active means inhibition above about 27%;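 further: 0% = vehicle and 100% = reference inhibitor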
Target sequence (P9WQA3 whole entry, looked up): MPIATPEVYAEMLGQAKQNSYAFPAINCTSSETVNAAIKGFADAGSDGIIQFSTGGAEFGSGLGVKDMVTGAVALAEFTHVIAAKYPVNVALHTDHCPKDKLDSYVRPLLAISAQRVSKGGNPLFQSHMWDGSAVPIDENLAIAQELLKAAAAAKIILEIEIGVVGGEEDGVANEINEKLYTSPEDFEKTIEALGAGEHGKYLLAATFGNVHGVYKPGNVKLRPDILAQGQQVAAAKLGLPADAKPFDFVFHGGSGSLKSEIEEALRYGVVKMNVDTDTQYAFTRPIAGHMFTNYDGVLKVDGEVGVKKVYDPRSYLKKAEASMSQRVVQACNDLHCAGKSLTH
BoNT F protease: BoNT/F light chain protease inhibitors, primary screen, biochemical, flow cytometry, MLPCN library | AID 588497, 2011 | Multiplex microsphere protease cleavage assay | inhibition, % at 10 µM | Botulinum neurotoxin type F light chain protease (Clostridium botulinum) | 0.22% of 360,000 active; in the data active means inhibition above about 35%, passing the limit was not always enough; inconclusive means no clear call, values can overlap the other calls; further: plate controls were buffer without enzyme for full effect and enzyme alone for no effect
Autofluor counter: compound fluorescence in toxin protease inhibitor counterscreen. fluorescence intensity (test concentration not listed). 3.1% of 360,000 active. compound autofluorescence counterscreen, microsphere flow cytometry; hits give high values; in the data active means fluorescence intensity above about 16000; inconclusive means no clear call, values can overlap the other calls
BoNT-A LC inh2: BoNT/A light chain protease inhibitors, primary screen, biochemical, flow cytometry, MLPCN library; 0.17% of 360,000 active; Botulinum neurotoxin type A light chain protease (Clostridium botulinum A str. ATCC 3502); inhibition, % at 10 µM; multiplex microsphere protease substrate cleavage; further: plate controls were buffer without enzyme for full effect and enzyme alone for no effect
Anthrax LF prot: Bacillus anthracis LF protease inhibitors, primary screen, biochemical, multiplex microsphere, MLPCN library; Lethal factor (Bacillus anthracis), P15917; multiplex microsphere protease cleavage assay; inhibition, % at 10 µM; 0.12% of 360,000 active; AID 588501, 2011; further: plate controls were buffer without enzyme for full effect and enzyme alone for no effect
* hit, by the source's call; ? = inconclusive; + = active, no number. Unless noted, no stated cut-off is given here; in the data, active means inhibition above about 30%; inconclusive means no clear call, values can overlap the other calls; inactive means below that.

SMILES	GDH-TPI counter	Mtb FBA inh	BoNT F protease	Autofluor counter	BoNT-A LC inh2	Anthrax LF prot
O=C(Oc1c(CN2CCOCC2)cc(Cl)c2cccnc12)c1ccc(F)cc1	2	-6	0	22240*	2	-4
CCCCn1nnc(NC(=O)COc2ccc(Cl)c(C)c2)n1	5	0	-6	17759*	-6	-6
CCCCOc1ccc(S(=O)(=O)Nc2ccc(NC(C)=O)cc2)cc1	4	-2	0	21764*	1	-2
COc1ccc(S(=O)(=O)N(CC(=O)O)c2ccccn2)cc1	5	22	12	4065	0	2
COc1ccc(OC)c(/C=N\NC(=O)c2cc3c(ccc4ccccc43)o2)c1	24	7	4	5599	2	-1
CCN(Cc1ccccc1)N=Nc1ccccc1	11	-2	-3	3544	0	-1
COc1ccccc1Oc1ccc2c(c1)C(=O)N(c1ccc(O)cc1)C2=O	16	-2	-4	2846	0	3
O=C(O)CCc1nn2c3ccccc3n(CC(=O)c3ccccc3)c2nc1=O	-5	27	0	22951*	1	-1
CC1(C)C(=O)OC(C(=O)c2ccccc2)C(C)(C)C1=O (configuration not stated)	1	2	3	21463*	3	0
Cc1nnc(NC(=O)c2cc3ccccc3o2)s1	11	-2	0	6207	1	0
O=S(CC(O)COCc1ccc(Cl)cc1)c1ccccn1 (configuration not stated)	-2	0	2	21318*	3	2
O=C(c1ccc(CNS(=O)(=O)c2cccc(C(F)(F)F)c2)cc1)N1CCOCC1	-2	2	1	22700*	?	-2
O=C1NC(=S)N/C1=C/c1cc([N+](=O)[O-])ccc1O	34*	-21	5	4080	0	4
CCOC(=O)Cc1csc(NC(=O)CN2CCCCC2)n1	1	3	-17	2879	1	-4
BrC(/C=N/Nc1nc(N2CCOCC2)nc(N2CCOCC2)n1)=C/c1ccccc1	41*	2	-2	?	-1	-4
Cc1n[nH]c(=S)n1/N=C/c1cccc(OCc2ccccc2)c1	-6	-1	-7	2686	-1	-4
CC1(C)CC(=O)C(C=NCC2CCCO2)=C(O)C1 (configuration not stated)	-5	-5	-5	25274*	-3	-2
O=C(Nc1ccc2c(c1)C(=O)NC2=O)c1cc(Cl)ccc1Cl	-6	19	-8	5743	0	-3
O=C(Nc1cccc(Cl)c1)c1ccccc1NC(=O)C1CCCCC1C(=O)O (configuration not stated)	-4	3	-51	3636	-2	0
COc1ccc(C2CC(c3ccc(C(F)(F)F)cc3)=NN2c2ccc(S(N)(=O)=O)cc2)cc1 (configuration not stated)	10	155*	0	3637	0	-2
Cc1ncc(CO)c(CNc2ccc(-c3nc4ccccc4[nH]3)cc2)c1O	42*	14	2	3003	2	4
COc1ccccc1/C=C/C=N/NC(=O)c1ccccn1	20	-1	0	3086	-1	-1
COc1ccc2nc(Nc3nc(CSc4nnnn4-c4ccccc4)cc(=O)[nH]3)nc(C)c2c1	1	0	3	10731	-1	-2
CN(C)S(=O)(=O)c1cccc(NC(=O)COC(=O)c2cc(-c3cccc(Br)c3)nc3ccccc23)c1	32*	-3	-4	2560	1	-3
O=[N+]([O-])c1ccc(S(=O)(=O)Nc2ccccn2)cc1	6	-4	4	2916	6	5
SMILES	GDH-TPI counter	Mtb FBA inh	BoNT F protease	Autofluor counter	BoNT-A LC inh2	Anthrax LF prot
CC(=O)Nc1cccc(S(N)(=O)=O)c1C	5	0	4	4440	1	0
Cc1ccccc1C(=O)Nc1c(-c2cccs2)c(=O)c2ccccc2n1C	29	1	6	6025	0	-8
COc1cc(OC)cc(C(=O)NCC(=O)OC2CCCCC2=O)c1 (configuration not stated)	8	2	-6	4593	-1	0
Cc1cccc(NC(=O)CSc2nnc(-c3ccc(S(=O)(=O)N4CCCC4)cc3)o2)c1	-3	3	-4	11414	0	-1
Cc1cccc(N(C(=O)c2cnc3n(c2=O)CCS3)C2CCCCC2)c1	3	1	2	22301*	2	2
C#CCOCCOCCOCCNc1nc(N2CCN(C(=O)[C@H]([C@@H](C)CC)n3cc([C@@H](N)CC(C)C)nn3)CC2)nc(N2CCN(C(=O)[C@H]([C@@H](C)CC)n3cc([C@@H](N)CC(C)C)nn3)CC2)n1	3	-1	-48	5422	0	-5
CCn1c(NCCO)nc2c(c1=O)C(C)(CC)Cc1ccccc1-2 (configuration not stated)	19	159*	-2	5298	0	-4
c1ccc(-c2noc(CSc3nnnn3C3CCCCC3)n2)cc1	10	-1	-3	20752*	-1	-2
S=C(Nc1cccc(Cl)c1)N1CCOCC1	7	7	2	22806*	1	-2
COc1ccc(C(=O)NC(=S)Nc2ccccc2[N+](=O)[O-])cc1OC	-1	-4	-1	5060	-1	4
COc1ccccc1CC(=O)O/N=C(\N)Cc1cccc2ccccc12	4	0	-1	22659*	2	3
Cn1ncc(Cl)c1C(=O)N1CCN(C(=O)c2ccco2)CC1	0	1	-2	2235	0	-2
CCN(c1ccc(OC)cc1)S(=O)(=O)c1ccc2c(c1)CCN2C(=O)CCC(=O)O	9	0	-5	16864*	-3	-2
COC(=O)c1nc(-c2ccc(C)cc2)oc1N(C)C	18	115*	-1	7076	1	-2
OC(COCc1ccccc1)COCc1ccccc1	5	2	-5	3037	-1	1
COc1ccc(C2SCC(=O)Nc3c2c(C)nn3-c2ccccc2)cc1OC (configuration not stated)	-6	-3	-6	23949*	-3	-2
O=C(O)c1cc(-c2ccccc2)nc(-c2ccccc2)c1	2	10	-8	3746	0	-2
COc1ccc2[nH]c(=O)c(CN(C(C)=O)c3cc(C)ccc3C)cc2c1	6	5	1	3837	0	-2
Cc1[nH]ccc2c1[nH]c1cc(=O)ccc12	7	167*	?	5438	-2	0

From PubChem
